Assay outcomes as filed in PubChem BioAssay.
NR3A LBD binder = modulators (binders) of human NR3A ligand-binding domain; NR3A LBD differential scanning fluorimetry, Tm shift; 0% = protein alone, 100% = glycine-bound protein; Tm shift relative to glycine control, % at 25 µM; 340,000 tested, 2.5% active;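 active means melting temperature shift of at least 10% of the positive control shift, at one fixed dose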
TPT1 inhibitor = blocks Candida albicans tRNA 2'-phosphotransferase | 300,000 tested, 0.81% active | AID 1962 | inhibition, % at 5 µM | recombinant caTPT1, FP RNA substrate dephosphorylation;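 active means inhibition above the mean of all tested compounds plus 3 SD, set per screening campaign, cut at about 24% in these data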
Rpn11 inh = Rpn11 (human) deubiquitinase inhibition. human 26S proteasome, Ub4-pepOG fluorescence polarization; 20S core pre-blocked with epoxomicin. inhibition, % at 20 µM. 360,000 tested, 0.59% active. AID 588493;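 active means inhibition at 20 µM, scaled to each plate's controls, above about 33%, limit read from the data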
Target sequence (O00487 whole entry, looked up): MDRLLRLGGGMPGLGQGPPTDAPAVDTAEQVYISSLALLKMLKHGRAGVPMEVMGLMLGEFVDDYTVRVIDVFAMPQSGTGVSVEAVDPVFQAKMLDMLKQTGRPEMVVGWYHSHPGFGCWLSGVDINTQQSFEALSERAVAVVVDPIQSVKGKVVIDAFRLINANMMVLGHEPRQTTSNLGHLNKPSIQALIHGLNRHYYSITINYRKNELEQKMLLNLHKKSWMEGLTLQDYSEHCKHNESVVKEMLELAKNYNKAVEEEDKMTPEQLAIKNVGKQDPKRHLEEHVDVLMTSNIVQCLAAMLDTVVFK
dFosB act = mouse delta FosB homodimer activation; P13346; purified delta FosB, TAMRA-CDK5 oligo fluorescence polarization; percent of positive-control signal above neutral wells; activation, % at 25 µM; 340,000 tested, 0.99% active;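 active means mean activation above about 17%, with every replicate also reaching it, limit read from the data, passing the limit was not always enough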
EBNA-1 inhibitor = blocks EBNA-1 binding to DNA | EBNA-1 DNA binding, fluorescence polarization | inhibition, % at 14.8 µM | 300,000 tested, 0.34% active; in the data active means inhibition above about 28%
ZTA counter = ZTA (EBV) inhibition in EBNA-1 counter-screen | inhibition, % at 11 µM | ZTA-DNA binding, fluorescence polarization | 320,000 tested, 0.15% active | AID 2234; in the data active means inhibition above about 33%
Target sequence (P03206 whole entry, looked up): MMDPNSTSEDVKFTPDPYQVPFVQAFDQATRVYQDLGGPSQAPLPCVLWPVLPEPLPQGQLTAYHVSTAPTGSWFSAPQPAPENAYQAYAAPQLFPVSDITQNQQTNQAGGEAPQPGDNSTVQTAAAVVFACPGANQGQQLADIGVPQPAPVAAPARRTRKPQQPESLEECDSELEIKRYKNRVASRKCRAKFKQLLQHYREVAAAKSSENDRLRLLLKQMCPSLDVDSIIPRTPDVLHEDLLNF
A number is an active result; - = inactive; . = no result given. A selection: hits, their analogues and other compounds. The true share with any hit is near 4.5%.

SMILES | NR3A LBD binder | TPT1 inhibitor | Rpn11 inh | dFosB act | EBNA-1 inhibitor | ZTA counter
CN(C)C=NC(=O)c1ccc([N+](=O)[O-])c(CS(=O)(=O)c2ccc(Cl)cc2)c1 | 12.5 | - | - | - | - | -
CCOc1ccc2nc(SCC(=O)c3ccc(O)cc3O)sc2c1 | 16 | - | - | - | - | -
Cc1ccc2c(c1)[C@@H]1CN(C)CC[C@@H]1N2S(=O)(=O)c1ccc(F)cc1 | 14.5 | - | - | - | - | -
CCOC(=O)C1C(C(=O)OC)=C(c2ccc(OC)cc2)c2ccccc2N1S(=O)(=O)C(F)(F)F (stereo not given) | 11.3 | . | - | - | . | .
COc1cc(/C=C2\SC(=S)N(CCCCC(=O)O)C2=O)ccc1OS(=O)(=O)c1ccc(C)cc1 | 31 | - | - | - | - | -
CNc1ccc(/C=C/C(=O)c2ccc3c(c2)OCCO3)cc1[N+](=O)[O-] | - | - | - | - | - | -
COc1ccc(COC(=O)c2cccc(S(=O)(=O)N3CCCC3)c2)cc1F | 15 | - | - | - | - | -
COC(=O)c1cc2oc(C)cc2n1CC(=O)N(C)c1ccccc1 | 11 | - | - | - | - | -
O=C(CSc1nnc(-c2ccc3c(c2)OCO3)n1-c1ccccc1)c1ccccc1 | 16 | - | - | - | - | -
Cc1ccc(-n2c(C)cc(/C=C3/C(=N)N4C(c5ccccc5)=CSC4=NC3=O)c2C)cc1 | - | - | - | - | - | -
O=C(COc1ccc(-c2ccccc2)cc1)N1CCN(C(=O)c2cccnc2)CC1 | 12.2 | - | - | - | - | -
COC(CNC(=O)c1coc2nc3ccccc3nc12)OC | - | - | - | - | - | -
O=C(Nc1ccccc1)c1ccc(-c2ccc([N+](=O)[O-])cc2)o1 | - | - | - | - | - | -
CC1=NN(c2ccc(F)cc2)C(=O)C1C(c1cccc(O)c1)c1c(C)[nH]n(-c2ccc(F)cc2)c1=O (stereo not given) | - | - | - | - | - | -
O=C(c1cccc(S(=O)(=O)N2CCCCCC2)c1)N1CCN(c2ccccc2F)CC1 | 17.4 | - | - | - | - | -
Cc1cccc(N2N=C(C(=O)Nc3ccc(Cl)c(S(=O)(=O)N4CCOCC4)c3)CCC2=O)c1 | - | . | - | - | . | -
CCN(CC)S(=O)(=O)c1ccc(N/N=C/c2cc(OC)ccc2O)nc1 | 24.2 | - | - | - | - | -
Cc1cc(C)cc(C(=O)Nc2ccncc2)c1 | - | - | - | - | - | -
Cc1cc(O)c(NC(=S)NC(=O)c2ccc(-c3ccc(Cl)cc3)o2)cc1C | 30 | - | - | - | - | -
Cn1c(=O)c2c(ncn2CC(=O)OCC(=O)NNC(=O)c2ccc(Cl)cc2)n(C)c1=O | - | . | - | - | . | -
Cc1cc(N2C(=O)C3C4CC(c5ccccc5)C(C4)C3C2=O)no1 (stereo not given) | - | - | - | - | - | -
C=C1c2nc3ccccc3n2C=C(c2ccc(C)cc2)N1c1ccccc1 | - | . | - | - | . | .
Cc1cccc(N2CC(C(=O)Nc3cccc(S(=O)(=O)N4CCCCC4)c3)CC2=O)c1C (stereo not given) | - | . | - | - | . | -
NC(=O)CC[C@H](NC(=O)c1ccc(F)cc1)C(=O)OCC(=O)Nc1c(F)c(F)c(F)c(F)c1F | 11.5 | - | - | - | - | -
CC(C)(C)c1ccc(C(=O)NCCC(=O)N2CCC3(CC2)NCCc2[nH]cnc23)cc1 | - | - | - | - | - | -
SMILES | NR3A LBD binder | TPT1 inhibitor | Rpn11 inh | dFosB act | EBNA-1 inhibitor | ZTA counter
Cc1ccc(-n2ccc(=O)c(C(=O)Nc3ccc(S(=O)(=O)N4CCOCC4)cc3)n2)cc1 | 12 | - | - | - | - | -
Cc1ccc(C(=O)Nc2nnc(-c3ccc(C(C)(C)C)cc3)s2)cc1 | 10.2 | - | - | - | - | -
O=C(Nc1ccc(NC(=S)NC(=O)c2ccccc2F)cc1)c1cccs1 | 19.5 | - | - | - | - | -
Nc1nonc1-n1nnc(C(=O)N/N=C/c2cccc(O)c2)c1CN1CCCC1 | 12 | . | - | - | . | .
C=CCC(C(=O)OC)(C(=O)OC)c1ccccc1[N+](=O)[O-] | - | - | - | - | - | -
Cc1ccc(C(=O)N/N=C/c2ccc(OC(=O)c3ccccc3Cl)cc2)cn1 | 13 | - | - | - | - | -
CCOC(=O)C1=C(COC(=O)c2ccc(Br)o2)NC(=O)NC1C (stereo not given) | - | - | - | - | - | -
CCc1cccc(C)c1NC(=O)c1ccc2c(c1)CCN2S(C)(=O)=O | - | - | - | - | - | -
O=C(Nc1ccc(Cn2cccn2)cc1)c1ccc(COc2ccccc2Br)cc1 | 30 | - | - | - | - | -
CC1(C)Cc2c(cnn2-c2cccc(F)c2)C(NC(=O)c2ccc(=O)[nH]n2)C1 (stereo not given) | - | - | - | - | - | -
Cc1ccc(C(=O)Nc2ccc(Nc3ccccc3)cc2)cc1Br | 25.5 | - | - | . | - | -
COc1cc(NC(=O)CCc2nc(-c3cccs3)no2)cc(OC)c1OC | - | - | - | - | - | -
Cc1ccc(/C=C2/SC(=S)N(C3CCCCC3)C2=O)o1 | - | - | 101.5 | - | - | -
CCc1ccc(/C=C2/SC(=S)N(CC(=O)Nc3nc4ccccc4s3)C2=O)cc1 | - | - | - | 28.5 | - | -
COc1ccc(NC(=S)NC(NC(=O)c2ccccc2Cl)C(Cl)(Cl)Cl)c([N+](=O)[O-])c1 (stereo not given) | - | - | - | - | - | -
O=C(CNC(=O)c1sc2ccccc2c1Cl)NCc1ccccc1 | - | - | - | - | - | -
COc1ccc(S(=O)(=O)N2CCCCC2)cc1NC(=O)Cn1cnc2ccccc2c1=O | - | . | - | - | . | -
COC(=O)c1ccc(NC(=O)CCN2C(=O)C3C4CCC(C4)C3C2=O)cc1 (stereo not given) | - | - | - | - | - | -
CCOC(=O)C(C)Sc1nc2c(c(=O)[nH]c(=O)n2C)n1C/C=C(/C)Cl (stereo not given) | 11 | - | - | - | - | -
CCc1ccc(NC(=O)CSC2=C(C#N)C(c3ccc4c(c3)OCO4)CC(=O)N2)cc1 (stereo not given) | . | - | - | - | - | -
COc1ccccc1N/N=C(\C#N)C(=N)N1CCOCC1 | - | - | - | - | - | -
COc1ccc(N/C=C2/Sc3ccccc3NC2=O)cc1 | - | - | - | - | - | -
Cc1[nH]c2ccccc2c1/C=N/NC(=O)c1cccc(S(=O)(=O)Nc2ccccc2Cl)c1 | 24 | - | - | - | - | -
Cc1ccccc1COc1ccc(/C=N/NC(=O)c2nnn(-c3nonc3N)c2CN2CCC(C)CC2)cc1 | 87 | - | - | - | - | -
COc1ccc(OC)c(NC(=O)C(=O)NNC(=O)C23CC4CC(CC(C4)C2)C3)c1 | - | - | - | - | - | -
SMILES | NR3A LBD binder | TPT1 inhibitor | Rpn11 inh | dFosB act | EBNA-1 inhibitor | ZTA counter
Cc1cccc2c(N=Nc3ccc(S(=O)(=O)Nc4cccc(Cl)c4)cc3[N+](=O)[O-])c(O)[nH]c12 | 13.0 | - | - | - | - | -
O=C(NCC1CC1)Nc1cccc(C(F)(F)F)c1 | - | . | - | - | . | .
CCOC(=O)C1=NOC(CNC(=O)c2c(-c3ccccc3Cl)noc2C)C1 (stereo not given) | 14 | - | - | - | - | -
O=C(Nc1cc(Oc2ccc(Cl)cc2)cc([N+](=O)[O-])c1)c1ccco1 | 21.5 | - | - | - | - | -
Cn1c(=O)c(S(=O)C2CCCCC2)c(O)c2ccccc21 (stereo not given) | - | - | - | - | - | -
CN(c1ccccc1)S(=O)(=O)c1ccc(NC(=O)CC(=O)c2ccccc2)cc1 | 16 | . | - | - | . | .
O=C(NCCN1CCCC1)c1ccc2c(c1)N(Cc1ccccc1)C(=O)c1ccccc1S2(=O)=O | - | - | - | - | - | -
